Results as given in PubChem BioAssay (Tox21).
Several values for one entry are separate records, joined by “and”; a condition that tells them apart may be missing. Equal values may be shown once. Records with an inconclusive call do not appear. Some compounds were tested as several samples or in several runs, with calls that do not always agree. Activity calls are given as the source filed them. Unless noted, calls come from the whole dose curve.

Key:
[1] = Nuclear factor erythroid 2-related factor 2/antioxidant responsive element (Nrf2/ARE) small molecule agonists: luciferase reporter gene qHTS assay in human keratinocytes (AID 1919969); note: nearly all actives have a fitted effect of over 35% in size; note: potency is the fitted concentration of half-maximal effect
[2] = target: Gonadotropin-releasing hormone receptor (Homo sapiens) (UniProt P30968); experiment: Human gonadotropin-releasing hormone receptor (GnRHR) small molecule agonists, calcium flux assay in GnRHR-HEK293 cells (AID 1920063); note: nearly all actives have a fitted effect of over 35% in size; note: potency is the fitted concentration of half-maximal effect
Gonadotropin-releasing hormone receptor (Homo sapiens), sequence (P30968 whole entry, looked up): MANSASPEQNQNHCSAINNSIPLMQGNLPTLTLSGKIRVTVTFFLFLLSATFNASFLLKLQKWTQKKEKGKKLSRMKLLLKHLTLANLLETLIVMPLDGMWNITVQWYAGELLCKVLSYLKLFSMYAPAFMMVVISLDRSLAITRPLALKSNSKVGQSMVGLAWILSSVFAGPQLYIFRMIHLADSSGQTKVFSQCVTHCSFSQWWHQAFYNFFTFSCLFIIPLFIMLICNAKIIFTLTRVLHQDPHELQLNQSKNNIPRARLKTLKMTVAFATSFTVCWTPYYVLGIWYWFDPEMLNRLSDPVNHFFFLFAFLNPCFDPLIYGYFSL
Summary of the method: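 Calcium-dye fluorescence, Ex/Em=480/540, recorded every 1 sec over 3 min after compound addition to GnRHR-HEK293 cells. Cells had been seeded 18 hours earlier and dye-loaded for 1 hour at 37 C. Fifteen concentrations, triplicates.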

[3] = target: KiSS-1 receptor (Homo sapiens) (UniProt Q969F8); experiment: Human kisspeptin (KISS1R) small molecule agonists, calcium flux assay in KISS1R-HEK293 cells (AID 1920064; active = well fitted activation curve with a large enough effect in the repeat runs)
KiSS-1 receptor (Homo sapiens), sequence (Q969F8 whole entry, looked up): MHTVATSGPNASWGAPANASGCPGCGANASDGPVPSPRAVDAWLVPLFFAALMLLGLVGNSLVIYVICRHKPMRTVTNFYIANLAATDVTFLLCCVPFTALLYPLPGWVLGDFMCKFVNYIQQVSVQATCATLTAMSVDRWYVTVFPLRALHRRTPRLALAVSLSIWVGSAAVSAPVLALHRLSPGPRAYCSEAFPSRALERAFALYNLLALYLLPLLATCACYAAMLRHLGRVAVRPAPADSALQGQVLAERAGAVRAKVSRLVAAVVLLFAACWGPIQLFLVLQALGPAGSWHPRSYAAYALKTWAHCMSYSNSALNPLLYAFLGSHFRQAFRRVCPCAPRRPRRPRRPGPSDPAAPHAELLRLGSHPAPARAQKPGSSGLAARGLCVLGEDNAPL
Summary of the method: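 Calcium flux read-out: kinetic fluorescence at Ex/Em=480/540, 1 s intervals over 3 min, after pin-tool compound addition to dye-loaded KISS1R-HEK293 cells. Fifteen concentrations, triplicates.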

[4] = G protein-coupled receptor (GPCR) small molecule agonists, calcium flux assay: HEK293 wild type cell line counter screen (AID 1920065); note: potency is the fitted concentration of half-maximal effect
Summary of the method: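 Agonist mode; 18 h seeding at 37 C, 1 h dye load at 37 C; compounds pinned from DMSO, ATP as positive control; kinetic fluorescence 480/540 nm, 3 min, 1 s reads; 15 concentrations, triplicate.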

[5] = p53 small molecule agonists, cell-based qHTS assay with human liver microsomes: qHTS cell viability counter screen (AID 1963579); note: nearly all actives have a fitted effect of over 45% in size; note: potency is the fitted concentration of half-maximal effect
Summary of the method: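 Cytotoxicity counter screen: p53RE-bla, 4,000 cells/well; 5 h settle, 37 C/5% CO2; cpd + HLM 0.5 mg/mL + NADPH 0.5 mg/mL (final); 16 h, 37 C; CellTiter-Glo, 30 min RT, luminescence.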

[6] = p53 small molecule agonists, cell-based qHTS assay: qHTS cell viability counter screen (AID 1963581); note: nearly all actives have a fitted effect of over 45% in size
Summary of the method: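 Cytotoxicity read-out: ATP-based luminescence (CellTiter-Glo, 30 min RT) measured in the same wells as the p53 reporter assay, HCT-116 p53RE-bla cells, 16 h compound exposure at 37 C.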

[7] = target: 5-hydroxytryptamine receptor 2A (Homo sapiens) (UniProt P28223); experiment: 5-hydroxytryptamine receptor 2A (HTR2A) small molecule antagonists, cell-based qHTS assay (AID 1963586); note: nearly all actives have a fitted effect of over 45% in size
5-hydroxytryptamine receptor 2A (Homo sapiens), sequence (P28223 whole entry, looked up): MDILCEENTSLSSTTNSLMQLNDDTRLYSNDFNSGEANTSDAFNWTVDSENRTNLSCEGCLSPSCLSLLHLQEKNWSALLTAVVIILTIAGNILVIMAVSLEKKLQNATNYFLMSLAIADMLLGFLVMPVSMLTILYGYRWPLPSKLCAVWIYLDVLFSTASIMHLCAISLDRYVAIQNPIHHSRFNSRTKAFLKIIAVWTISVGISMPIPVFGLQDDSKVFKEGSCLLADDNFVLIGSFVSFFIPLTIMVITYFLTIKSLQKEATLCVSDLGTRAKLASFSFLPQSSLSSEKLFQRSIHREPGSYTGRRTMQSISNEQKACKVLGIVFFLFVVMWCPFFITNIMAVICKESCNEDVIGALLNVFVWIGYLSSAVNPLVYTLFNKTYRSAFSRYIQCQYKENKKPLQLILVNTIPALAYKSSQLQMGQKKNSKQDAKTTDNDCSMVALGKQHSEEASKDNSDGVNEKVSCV
Summary of the method: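 CHO cells stably expressing human HTR2A were plated for 18 h at 37 C, then loaded with calcium dye for 1 h. Compounds were preincubated 5 min at room temperature before DOI (4 nM solution) was added. Kinetic fluorescence was read for 3 min.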

[8] = target: 5-hydroxytryptamine receptor 2A (Homo sapiens) (UniProt P28223); experiment: 5-hydroxytryptamine receptor 2A (HTR2A) small molecule agonists, cell-based qHTS assay (AID 1963587); note: nearly all actives have a fitted effect of over 30% in size; note: potency is the fitted concentration of half-maximal effect
Summary of the method: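 HTR2A-CHO cells, plated 18 h at 37 C/5% CO2, dye-loaded 1 h at 37 C; compounds in DMSO added by pin tool (agonist mode). Intracellular calcium flux read as kinetic fluorescence on FDSS over 2 min at 1 s intervals.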

[9] = target: Muscarinic acetylcholine receptor M1 (Homo sapiens) (UniProt P11229); experiment: Cholinergic receptor muscarinic 1 (CHRM1) small molecule antagonists, cell-based qHTS assay (AID 1963588); note: nearly all actives have a fitted effect of over 40% in size
Muscarinic acetylcholine receptor M1 (Homo sapiens), sequence (P11229 whole entry, looked up): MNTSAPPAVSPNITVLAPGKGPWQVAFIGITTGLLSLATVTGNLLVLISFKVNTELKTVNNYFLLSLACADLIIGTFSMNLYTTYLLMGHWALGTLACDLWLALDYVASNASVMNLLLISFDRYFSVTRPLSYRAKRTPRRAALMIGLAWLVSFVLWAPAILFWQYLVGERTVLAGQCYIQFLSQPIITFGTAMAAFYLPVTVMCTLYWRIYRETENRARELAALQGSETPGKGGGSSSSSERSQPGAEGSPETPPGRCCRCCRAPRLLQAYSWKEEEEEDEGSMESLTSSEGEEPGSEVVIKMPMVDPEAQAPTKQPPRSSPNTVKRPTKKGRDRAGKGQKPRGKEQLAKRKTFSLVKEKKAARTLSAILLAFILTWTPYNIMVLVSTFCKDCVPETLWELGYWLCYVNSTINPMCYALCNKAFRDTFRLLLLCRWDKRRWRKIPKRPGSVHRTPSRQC
Summary of the method: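 Compounds were tested at 15 concentrations in three independent runs. Dye-loaded CHRM1-CHO cells were exposed 5 min at room temperature before stimulation by acetylcholine added at 50nM. Intracellular calcium was read kinetically on FDSS for 3 min.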

[10] = target: Muscarinic acetylcholine receptor M1 (Homo sapiens) (UniProt P11229); experiment: Cholinergic receptor muscarinic 1 (CHRM1) small molecule agonists, cell-based qHTS assay (AID 1963589); note: nearly all actives have a fitted effect of over 35% in size; note: potency is the fitted concentration of half-maximal effect
Summary of the method: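 Calcium flux read-out: kinetic fluorescence at 1 sec intervals after pin-tool compound addition to dye-loaded CHRM1-CHO cells (human M1). Agonist mode; 15 concentrations tested in triplicate independent runs.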

[11] = cAMP Responsive Elements (CRE) small molecule agonists, cell-based qHTS assay (AID 1963590)
Summary of the method: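 Beta-lactamase reporter readout: LiveBLAzer B/G FRET substrate, 2 h at room temperature, added after 3 h compound treatment of CRE-bla HEK 293T cells at 37 C/5% CO2.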

[12] = cAMP Responsive Elements (CRE) small molecule antagonists, cell-based qHTS assay (AID 1963591; active = well fitted inhibition curve with a large enough effect in the signal ratio in the repeat runs, not every such curve was filed as active; the % refers to the signal ratio)
Summary of the method: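 HEK293T CRE-bla; 18 h preincubation; compound pin-transfer; NKH477 0.25 uM final, 3 h, 37 C; LiveBLAzer FRET substrate 2 h RT.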

[13] = target: Beta-2 adrenergic receptor (Homo sapiens) (UniProt P07550); experiment: Adrenergic beta2 receptor (ADRB2) small molecule antagonists, cell-based qHTS assay (AID 1963592); note: series mostly up to about 92 µM; nearly all actives have a fitted effect of over 50% in size
Beta-2 adrenergic receptor (Homo sapiens), sequence (P07550 whole entry, looked up): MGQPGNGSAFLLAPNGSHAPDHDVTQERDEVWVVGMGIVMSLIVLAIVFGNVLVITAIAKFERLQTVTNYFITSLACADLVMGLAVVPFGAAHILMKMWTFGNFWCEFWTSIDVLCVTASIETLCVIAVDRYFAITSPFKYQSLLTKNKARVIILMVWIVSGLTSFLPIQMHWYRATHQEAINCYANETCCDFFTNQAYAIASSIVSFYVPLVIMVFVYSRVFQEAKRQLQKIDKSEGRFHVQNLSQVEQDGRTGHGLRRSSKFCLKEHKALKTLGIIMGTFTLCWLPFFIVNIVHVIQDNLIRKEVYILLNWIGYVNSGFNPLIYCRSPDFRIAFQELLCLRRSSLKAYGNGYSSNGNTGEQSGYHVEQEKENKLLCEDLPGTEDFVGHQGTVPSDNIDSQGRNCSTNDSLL
Summary of the method: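 Assay format: CHO-ADRB2 cells, 18-20hr seeding at 37C/5% CO2, then compound plus 1nM isoproterenol agonist mix for 0.5hr RT. Homogeneous time-resolved fluorescence cAMP detection after 1hr, expressed as 665/615 nm ratio.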

[14] = target: Beta-2 adrenergic receptor (Homo sapiens) (UniProt P07550); experiment: Adrenergic beta2 receptor (ADRB2) small molecule agonists, cell-based qHTS assay (AID 1963593);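 note: CHO cells stably overexpressing human ADRB2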
Summary of the method: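 CHO cells stably over-expressing ADRB2 were plated overnight at 37C, then dosed with compounds plus a stimulation mix containing 100uM IBMX and 25uM Ro-20-1724 for 0.5hr at room temperature. cAMP was measured by HTRF competition, 1hr.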

[15] = target: D(2) dopamine receptor (Homo sapiens) (UniProt P14416); experiment: Dopamine D2 receptor (DRD2) small molecule agonists, cell-based qHTS assay (AID 1963594); note: nearly all actives have a fitted effect of over 35% in size
D(2) dopamine receptor (Homo sapiens), sequence (P14416 whole entry, looked up): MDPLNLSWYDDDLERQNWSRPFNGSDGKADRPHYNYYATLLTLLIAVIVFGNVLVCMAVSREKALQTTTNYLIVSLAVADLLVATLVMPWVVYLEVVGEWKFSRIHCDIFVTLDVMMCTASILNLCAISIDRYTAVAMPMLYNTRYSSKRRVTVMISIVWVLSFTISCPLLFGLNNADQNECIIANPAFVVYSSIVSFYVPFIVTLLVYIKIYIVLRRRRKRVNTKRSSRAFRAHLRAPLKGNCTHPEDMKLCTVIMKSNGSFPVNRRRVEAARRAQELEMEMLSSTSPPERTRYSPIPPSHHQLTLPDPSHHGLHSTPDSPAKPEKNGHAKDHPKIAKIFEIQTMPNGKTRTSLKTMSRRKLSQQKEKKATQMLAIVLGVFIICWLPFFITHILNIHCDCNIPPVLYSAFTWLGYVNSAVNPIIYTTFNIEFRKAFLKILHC
Summary of the method: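 HEK293 cells stably expressing DRD2 were cultured 24 h at 37 C, then given Ro20-1724 (0.1 mM final) and compounds for 10 min at room temperature. NKH477 (200nM) was then added for 30 min. cAMP was read by HTRF.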

[16] = target: D(2) dopamine receptor (Homo sapiens) (UniProt P14416); experiment: Dopamine D2 receptor (DRD2) small molecule antagonists, cell-based qHTS assay (AID 1963595; active = well fitted inhibition curve with a large enough effect in the signal ratio in the repeat runs, with a control signal flat; the % refers to the signal ratio)
Summary of the method: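 Antagonism was scored as restored cAMP in HEK293-DRD2 cells. These cells were stimulated with 200 nM NKH477 and 12 nM quinpirole for 30 min at room temperature, in the presence of 0.1 mM Ro20-1724.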

[17] = p53 small molecule agonists, cell-based qHTS assay with human liver microsomes (AID 1963577)
Summary of the method: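 Fluorescence of the beta-lactamase reporter in p53RE-bla cells, detected with LiveBLAzer substrate (2 h, room temperature, dark), served as the read-out after 16 h compound exposure at 37 C with human liver microsomes and NADPH, each 0.5 mg/mL final.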

[18] = p53 small molecule agonists, cell-based qHTS assay with rat liver microsomes (AID 1963578)
Summary of the method: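 Cells carrying a p53 response element–beta-lactamase reporter were plated and rested 5 h, then dosed with compound in DMSO plus rat liver microsomes and NADPH, each at 0.5 mg/mL final. After 16 h at 37 C, LiveBLAzer substrate was added for 2 h.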

[19] = p53 small molecule agonists, cell-based qHTS assay with rat liver microsomes: qHTS cell viability counter screen (AID 1963580); note: nearly all actives have a fitted effect of over 45% in size
Summary of the method: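 Counter screen for cytotoxicity under metabolic activation: rat liver microsomes and NADPH, 0.5 mg/mL final each, added with compounds to p53RE-bla HCT-116 cells; 16 h at 37 C, then ATP luminescence read.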

[20] = p53 small molecule agonists, cell-based qHTS assay (AID 1963582; active = well fitted activation curve with a large enough effect in the signal ratio in the repeat runs, not every such curve was filed as active; the % refers to the signal ratio)
Summary of the method: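 Fluorescence intensity read-out of a beta-lactamase reporter under a p53 response element. Cells were exposed to DMSO-dissolved compounds for 16 h at 37 C, then developed with FRET substrate for 2 h at RT.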
% is set by controls: 0 for no effect and ±100 for the full control effect.

CCCCCCC(O)CCCCCCCCCCC(=O)O (stereo not drawn)
3.9 µM (active) and inactive: Potency [8]
inactive: Potency [1] | Potency [2] | Potency [3] | Potency [4] | Potency [5] | Potency [6] | Potency [7] | Potency [9] | Potency [10] | Potency [11] | Potency [12] | Potency [13] | Potency [14] | Potency [15] | Potency [16]

CC1(O)CSC(C)(O)CS1 (stereo not drawn)
inactive: Potency [2] | Potency [3] | Potency [17] | Potency [18] | Potency [5] | Potency [19] | Potency [6] | Potency [20] | Potency [7] | Potency [8] | Potency [9] | Potency [10] | Potency [12] | Potency [13] | Potency [15] | Potency [16]
active: Potency [1] 30.6 µM

CCO[C@@H]1O[C@H](C(COCc2ccccc2)OCc2ccccc2)[C@H](OCc2ccccc2)[C@H]1O (stereo partly drawn)
inactive: Potency [1] | Potency [2] | Potency [4] | Potency [5] | Potency [19] | Potency [7] | Potency [8] | Potency [9] | Potency [10] | Potency [11] | Potency [12] | Potency [13] | Potency [15] | Potency [16]

OC12N=C(c3ccccc3)SC1Cc1cc(Cl)ccc12 (stereo not drawn)
inactive: Potency [2] | Potency [3] | Potency [18] | Potency [5] | Potency [19] | Potency [20] | Potency [7] | Potency [8] | Potency [9] | Potency [10] | Potency [11] | Potency [12] | Potency [15] | Potency [16]
active: Potency [1] 17.2 µM

Cc1cc2nc3c(=O)[nH]c(=O)nc-3n(C[C@H](O)[C@H](O)[C@H](O)CO)c2cc1C
inactive: Potency [1] | activation [17] -6.49% [at 13.5 µM] | activation [18] -5.55% [at 13.6 µM] | Potency [5] | Potency [19] | Potency [6] | Potency [20] | Potency [7] | Potency [9] | activity change, negative = inhibition [13] -10.6% [at 19 µM] | activation [14] 1.44% [at 19 µM]
active: Potency [2] 17.2 µM and 11.4 µM and 8.27 µM | Potency [4] 38.5 µM and 32.2 µM and 9.28 µM | Potency [8] 6.1 µM and 16.1 µM and 11.7 µM | Potency [10] 24.3 µM and 20.3 µM and 11.7 µM

Cc1c(O)cccc1O
inactive: Potency [1] | Potency [2] | Potency [3] | Potency [5] | Potency [6] | Potency [7] | Potency [8] | Potency [9] | Potency [10] | Potency [11] | Potency [12] | Potency [13] | Potency [14] | Potency [15] | Potency [16]

Oc1cc(Cl)cc(Cl)c1Cl
active: Potency [1] 49.7 µM | Potency [5] 29.6 µM
inactive: Potency [2] | Potency [3] | Potency [6] | Potency [8] | Potency [9] | Potency [10] | Potency [13] | Potency [15] | Potency [16]
